# Bioassay records deposited in PubChem by National Center for Advancing Translational Sciences (NCATS).
# LDHA inh = LDHA (human) enzyme inhibition; purified LDHA, NADH/diaphorase-resazurin fluorescence; stronger effect = lower value; activity change, % (values are at about 110 or 230 µM); 480,000 compounds, 0.15% hits; in the data active = activity change below about -30%; inconclusive = mostly about -25% to -30%;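 also: plate controls were DMSO wells for no effect and wells without enzyme for full effect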
#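 Enzyme activity of human lactate dehydrogenase 5 (2 nM; 0.06 mM NADH, 0.2 mM pyruvate, 5 min, RT) is measured via a resazurin/diaphorase fluorescence readout of residual NADH.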
# IL-1B inflam inh = inflammasome signaling inhibition, IL-1 beta readout; activity change, % at 57.5 µM; THP-1 LPS/ATP IL-1B secretion, AlphaLISA, 16 h; stronger effect = lower value; 360,000 compounds, 4.7% hits; in the data active = activity change below about -50%; inconclusive = mostly about -30% to -49%
#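 THP-1 cells pretreated 1 hr with compounds (up to 57.5 uM final), then stimulated with LPS (250 ng/mL final) plus ATP (1.25 mM final); secreted IL-1B measured by AlphaLISA after 16 hr, decreased signal indicating inhibition.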
# TDP1 cell noCPT = qHTS for Inhibitors of human tyrosyl-DNA phosphodiesterase 1 (TDP1): qHTS in cells in absence of CPT; DT40 Tdp1-/- hTDP1 cells, no CPT, ATP luminescence, 48 h; Potency, µM (highest dose often 46.2 µM), for the others: top-dose activity change, negative = growth inhibition, usual class: inhibitors; 420,000 compounds, 15% hits; AID 686978, 2013; also: potency is read from the fitted curve at half-maximal effect; nearly all actives have a fitted effect of over 55% in size
#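 No-CPT arm: Tdp1-/-;hTDP1 DT40 cells (400/well) plus compounds, incubated ≥48 hr at 37 °C. Readout CellTiter-Glo luminescence.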
# DT40 TDP1 CPT = growth inhibition of DT40 Tdp1-/-;hTDP1 cells with camptothecin (screen for TDP1 inhibitors) | chicken DT40 Tdp1-/-;hTDP1 cells + 20 nM CPT, ATP luminescence, 48 h | Potency, µM (doses to about 46.2 µM), for inactives: at the top dose activity change, negative = growth inhibition, usual class: inhibitors | 420,000 compounds, 12% hits; also: potency is read from the fitted curve at half-maximal effect; nearly all actives have a fitted effect of over 55% in size
#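 Cell growth measured by CellTiter-Glo luminescence after a minimum 48 h, 37 C compound exposure with 20 nM CPT in Tdp1-knockout DT40 cells stably expressing hTDP1, seeded 400/well; qHTS titration format.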
# VP16 counter = inhibits Gal4-VP16 luciferase reporter, ROR gamma counter-screen; Drosophila S2 Gal4-VP16 UAS-luciferase, luminescence, 20 h; Potency, µM (highest dose often 53.6 µM), for inactives: at the highest dose activity, negative = inhibition, actives largely listed as inhibitors; 310,000 compounds, 3.5% hits; AID 2546;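 also: Gal4-VP16 expression switched on by copper sulfate through the metallothionein promoter; potency is read from the fitted curve at half-maximal effect; nearly all actives have a fitted effect of over 50% in size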
# RORg inh = blocks mouse ROR gamma transcriptional activity; P51450; Drosophila S2 Gal4-RORgamma UAS-luciferase reporter, 20 h; Potency, µM (doses to about 53.6 µM), inactives show at the highest dose activity change, negative = inhibition, actives largely listed as inhibitors; 310,000 compounds, 5.4% hits; AID 2551; also: potency is read from the fitted curve at half-maximal effect; nearly all actives have a fitted effect of over 60% in size
# Target sequence (P51450 whole entry, looked up, the tested form may be a part): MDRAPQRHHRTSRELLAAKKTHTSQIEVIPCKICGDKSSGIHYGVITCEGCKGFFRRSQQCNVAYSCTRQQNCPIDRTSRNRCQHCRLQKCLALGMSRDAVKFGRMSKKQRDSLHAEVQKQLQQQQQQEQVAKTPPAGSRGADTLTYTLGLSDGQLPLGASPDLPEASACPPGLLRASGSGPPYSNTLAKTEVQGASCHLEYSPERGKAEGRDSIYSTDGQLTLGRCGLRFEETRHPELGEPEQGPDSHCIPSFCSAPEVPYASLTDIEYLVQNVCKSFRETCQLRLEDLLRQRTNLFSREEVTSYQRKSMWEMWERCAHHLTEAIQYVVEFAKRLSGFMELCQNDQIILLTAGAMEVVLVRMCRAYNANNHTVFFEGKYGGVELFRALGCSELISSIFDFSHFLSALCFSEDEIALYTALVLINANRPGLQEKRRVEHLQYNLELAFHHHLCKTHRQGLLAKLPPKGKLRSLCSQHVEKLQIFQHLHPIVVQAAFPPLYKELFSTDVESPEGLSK
#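 Luciferase reporter read in Schneider cells carrying Gal4-RORγ (mouse) and UAS-Photinus luciferase; cells given compound 1 h before 700 uM copper sulfate induction, then incubated 20 h at ambient temperature.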
# Numbers without * were called inactive; i = inactive; ? = inconclusive; / = no result shown; [ ] = another dose, or the depositor's remark. Shown are actives, neighbours in structure and some others; about 18% of the full set was active somewhere. Unless noted, calls follow the shape of the dose curve; as a rule, active = well fitted curve in the direction sought with a large enough effect; inconclusive = small, poorly fitted or top-dose-only effect, or another doubt; inactive = no such curve, though single readings can be large; an effect the other way counts as inactive or inconclusive. Unless noted, % is scaled to controls: 0 for no effect and ±100 for the full control effect.
SMILES,LDHA inh,IL-1B inflam inh,TDP1 cell noCPT,DT40 TDP1 CPT,VP16 counter,RORg inh
O=C1c2ccc(O)c(O)c2C(=O)c2c(O)ccc(O)c21,/,/,?,10.3µM*,?,?
COc1ccc(C2=NN(C(=O)c3ccccc3)C(c3ccc(OC)c(OC)c3)C2)c(OC(C)=O)c1 (stereo unspecified),/,/,/,/,1.6%,8.7%
Cc1ccc(NC(=O)c2ccccc2OCC(=O)c2ccccc2)cc1,1.3,-24.5,?,?,12.6%,25.2%
COc1ccc(OC)c(N/C(=N/C(=S)Nc2ccccc2)Nc2nc(C)cc(C)n2)c1,-0.6,-2.4,8.2µM*,?,0.708µM*,?
CC(C)(C)c1ccc(C(=O)NCCCN2CCN(CCCNC(=O)c3ccc(C(C)(C)C)cc3)CC2)cc1,0.3,-80.6*,9.2µM*,9.2µM*,12.6µM*,7.08µM*
CCOC(=O)c1c(NC(=O)CSc2nnc(-c3ccco3)o2)sc(C)c1C,-0.6,46.5,-20.5%,-28.7%,1.6%,17.7%
Nc1nccnc1C(=O)NCCSCc1cccs1,7.9,/,/,/,/,/
COc1ccc(NS(=O)(=O)c2ccc(OC)c(OC)c2)cc1OC,-7.3,28.1,?,-10.9%,-4.3%,?
CCCNC(=O)Cc1ccc(NC(=O)N2CCSc3ncccc32)cc1,-2.9,/,/,/,/,/
O=C(NC1CC2CC1C1CCCC21)c1nc(Cl)ccc1Cl (stereo unspecified),-2.6,/,/,/,/,/
O=C(NC(=S)Nc1ccc(F)c(Cl)c1)C1CC1,-8.6,21.8,-1.2%,-2.5%,7.08µM*,5.62µM*
c1ccc(-c2noc(CN3CCN(c4ccccc4)CC3)n2)cc1,0.1,20.5,-2.8%,-19.7%,15.4%,11.5%
COc1ccc(CCNC(=O)c2c(Nc3ccccc3C)sc(C(=O)c3ccccc3)c2N)cc1OC,-3.2,/,9.2µM*,?,/,/
Cc1cccc(CS(=O)Cc2ccc(Cl)cc2)c1 (stereo unspecified),5.2,/,/,/,/,/
CC1CCCN(C(=O)c2ccc3nc[nH]c3c2)C1 (stereo unspecified),-1.6,-1.9,-4.0%,-5.0%,5.5%,1.5%
O=C(OCc1ccc([N+](=O)[O-])cc1)c1cc(S(=O)(=O)N2CCCCC2)ccc1N1CCOCC1,-4.8,-14.6,7.31µM*,14.6µM*,/,/
COc1ccc(S(=O)(=O)N2CCC3(CC2)OCCN3S(=O)(=O)c2cccs2)cc1,-3.1,7.7,?,-15.1%,/,/
CCOC(=O)/C(C#N)=C\C1=C(N2CCOCC2)C(=C/c2ccccc2)/CC1,15.1,/,/,/,/,/
CN(CC(=O)Nc1cccc(F)c1)C(=O)/C=C/c1cc(Br)ccc1OC(F)F,-0.1,-29.2,5.8µM*,4.61µM*,/,/
Cc1nc(OCC(C)C)c2sc3nc4c(cc3c2n1)COC(C)(C)C4,-8.2,-26.1,20.6µM*,?,-3.2%,16.2%
COc1cc(C2c3cc4c(cc3C(OC3OC5COC(c6cccs6)OC5C(O)C3O)C3COC(=O)C23)OCO4)cc(OC)c1O (stereo unspecified),-1.4,15.5,0.0259µM*,0.0231µM*,?,?
CCN1CCN(CCCN(Cc2ccco2)C(=S)Nc2ccc(Cl)cc2)CC1,-10.7,-27.8,-14.3%,-6.0%,-6.8%,-18.1%
O=C(c1ccc(OC(F)(F)F)cc1)N1CCC(NS(=O)(=O)c2cccs2)CC1,7.0,/,/,/,/,/
Clc1ccc(-c2csc(=Nc3cccnc3)n2CCCn2ccnc2)cc1Cl,-8.2,-87.7*,14.6µM*,23.1µM*,-10.5%,?
Cc1cc(C)c(C#N)c(SCC(F)(F)F)n1,0.0,/,/,/,/,/
CC(C)(C)c1ccc(C(=O)CSc2nc3ccccc3c(=O)[nH]2)cc1,-10.1,27.2,2.82µM*,2.82µM*,?,15.3%
